Screens as filed in PubChem BioAssay.
Beta cell apopt = blocks beta cell apoptosis; AID 435005; hit rate 0.8% among 300,000; INS-1E cytokine-induced death, ATP luminescence, 48 h; percent of positive-control rescue, neutral wells zero; protection from apoptosis, % (concentration not given with the values);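 active means Every replicate reaches about 75%, or at least half do and their mean reaches it too, limit read from the data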;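 further: 0% = cytokine-treated negative control wells and 100% = positive control rescue; higher means more ATP so stronger rescue from cytokine killing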
Mdm2 MdmX PPI = inhibitors of human Mdm2/MdmX interaction | inhibition, % at 8 µM | O15151+Q00987 | SaOS-2 split-luciferase Mdm2/MdmX complementation, luminescence | hit rate 3% among 330,000;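 active means inhibition of at least 50% at 8 µM in the primary screen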
Target sequence (O15151 whole entry, looked up): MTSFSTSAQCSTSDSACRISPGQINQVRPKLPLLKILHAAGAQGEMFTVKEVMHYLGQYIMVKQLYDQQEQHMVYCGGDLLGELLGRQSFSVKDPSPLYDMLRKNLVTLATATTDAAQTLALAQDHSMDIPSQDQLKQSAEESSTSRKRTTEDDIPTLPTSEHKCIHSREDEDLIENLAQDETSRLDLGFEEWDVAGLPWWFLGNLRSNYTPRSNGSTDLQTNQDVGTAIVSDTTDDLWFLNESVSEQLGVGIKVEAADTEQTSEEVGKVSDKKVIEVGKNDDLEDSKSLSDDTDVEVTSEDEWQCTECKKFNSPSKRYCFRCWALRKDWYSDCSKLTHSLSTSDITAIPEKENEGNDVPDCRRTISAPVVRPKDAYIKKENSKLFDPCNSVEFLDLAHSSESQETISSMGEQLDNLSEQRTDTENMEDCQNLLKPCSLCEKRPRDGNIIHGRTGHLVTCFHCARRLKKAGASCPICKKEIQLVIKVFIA
Target sequence (Q00987 whole entry, looked up): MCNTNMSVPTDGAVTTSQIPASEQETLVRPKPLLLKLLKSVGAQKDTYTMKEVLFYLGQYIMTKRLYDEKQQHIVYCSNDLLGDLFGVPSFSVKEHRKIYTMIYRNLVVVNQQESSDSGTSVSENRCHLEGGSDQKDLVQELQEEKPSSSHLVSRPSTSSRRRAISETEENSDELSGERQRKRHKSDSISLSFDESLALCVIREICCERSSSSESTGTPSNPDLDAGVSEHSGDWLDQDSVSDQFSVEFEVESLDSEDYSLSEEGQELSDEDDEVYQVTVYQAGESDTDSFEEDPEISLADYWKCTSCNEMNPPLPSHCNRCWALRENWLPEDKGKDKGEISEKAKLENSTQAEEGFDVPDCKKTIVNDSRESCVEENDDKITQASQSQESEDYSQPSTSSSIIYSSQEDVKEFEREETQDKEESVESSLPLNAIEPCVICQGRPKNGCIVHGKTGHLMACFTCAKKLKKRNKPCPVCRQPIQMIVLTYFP
SKKanGAS inh = inhibitors of SKKanGAS S. pyogenes growth in kanamycin (SK-promoter or general growth effect) | hit rate 1.3% among 300,000 | BacTiter-Glo, 6 h | inhibition, % at 7.5 µM;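 active means mean replicate score, as percent of positive control median, at least 50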;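 further: strain carries kanamycin resistance gene driven by streptokinase promoter and grows in 40 µg/ml kanamycin; loss of luminescence reflects streptokinase promoter inhibition or plain growth inhibition; 0% = median of DMSO wells and 100% = positive control at its reference dose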
MPTP block = permeability transition pore inhibition; hit rate 1.4% among 360,000; inhibition, % at 10 µM; isolated mouse mitochondria, Ca2+ swelling absorbance, 30 min;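 active means inhibition of 50% or more, scaled per plate between neutral and stimulator controls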;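 further: 0% = DMSO wells given calcium and 100% = 1 mM EGTA wells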
GRIN3A LBD mod = modulators (binders) of human NR3A ligand-binding domain; NR3A LBD differential scanning fluorimetry, Tm shift; 0% = protein alone, 100% = glycine-bound protein; Tm shift relative to glycine control, % at 25 µM; hit rate 2.5% among 340,000;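 active means melting temperature shift of at least 10% of the positive control shift, at one fixed dose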
CSC inhib = cancer stem cell inhibition; AID 2717; hit rate 1.1% among 300,000; cancer stem cell-like cells viability, luminescence; inhibition, % at 7.5 µM; in the data active means inhibition above about 75%; tested in HMLE shEcad cells
Rh123 counter = membrane potential counter-screen of mitochondrial pore inhibitors. shares compounds with MPTP block. AID 624504. hit rate 78% among 5,000. isolated mitochondria, Rhodamine 123 fluorescence. inhibition, % at 10 µM; in the data active means inhibition above about 22%;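 further: 0% = DMSO vehicle and 100% = positive control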
MPTP swell DR = MPTP inhibition, dose response swelling confirmation; shares compounds with MPTP block; isolated mitochondria swelling, absorbance; IC50, µM; hit rate 58% among 780; AID 651561; in the data active means IC50 below about 20 µM
MPTP counter DR = counter-screen for mitochondrial permeability transition pore inhibitors, dose response; shares compounds with MPTP block; isolated mitochondria counterscreen, fluorescence read-out; IC50, µM; hit rate 49% among 780; AID 651564; in the data active means IC50 below about 80 µM
Active calls of the source: *; u = inconclusive; x = no result given. Most compounds without a hit are left out; they make up all but 6.9% or so of the library.

SMILES	Beta cell apopt	Mdm2 MdmX PPI	SKKanGAS inh	MPTP block	GRIN3A LBD mod	CSC inhib	Rh123 counter	others
COc1cc(NC(=O)c2ccccc2Cl)ccc1NC(=O)c1cccs1	6	-78	-7	0	0	1	x
O=C(/C=C/c1ccccc1)Nc1cccc(S(=O)(=O)Nc2ccccc2F)c1	1	23	0	51*	5	23	56*
Cc1ccc(C)c(Sc2ccc(NC(=O)CCN3C(=O)NC4(CCCC4)C3=O)cc2)c1	11	35	x	0	-4	x	x
O=C(NCc1cccs1)C1CCCN1C(=O)Nc1ccc(F)cc1 (centres undefined)	-3	-17	-11	2	-3	-1	x
COc1cc2c3c(c1)c(C1=NC(=S)NC1=O)c(O)n3C(C)(C)C=C2C	3	27	15	7	-1	9	x
O=C(COC(=O)c1ccccn1)Nc1nc(-c2cccc([N+](=O)[O-])c2)cs1	-1	8	-1	1	-3	x	x
O=C(Nc1cccc(Cl)c1)Nc1ccc2c(c1)C(=O)OC2	-9	0	-7	80*	31*	-19	85*
COc1ccc(/C=N/NC(=O)c2ccccc2OC)cc1COc1ccccc1[N+](=O)[O-]	-7	27	9	0	-4	50	x
CCN(Cc1cc(OC)c(OC)c(OC)c1)C(=S)Nc1cccc(SC)c1	-3	20	-4	24	0	2	x
O=C1NC(=O)C(=Cc2ccc(Cl)cc2Cl)S1	x	x	x	81*	-8	x	94*
CCc1ccccc1N(C)S(=O)(=O)c1ccc2[nH]cc(C(=O)N3CCc4ccccc43)c(=O)c2c1	-1	3	10	64*	2	-1	63*
COC(=O)CNc1nc(C2CC2)nc2c1nnn2Cc1ccccc1Cl	1	25	-7	1	1	-9	x
CC(C)(C)N1C(=O)[C@H]2[C@@H](c3ccc(Br)cc3)N3C(=O)N(c4ccccc4)C(=O)[C@@]3(Cc3ccccc3)[C@H]2C1=O	-1	20	5	4	-6	-10	x
COc1ccc(CN(CC(=O)NCc2ccc(F)cc2)C(=O)CCC(=O)Nc2nccs2)cc1	-3	16	-1	2	-3	-9	x
COc1cc(NC(=O)CSCC(=O)Nc2cccc(C(F)(F)F)c2)c(Cl)cc1Cl	-5	11	-2	58*	5	23	63*
Cc1csc(=O)n1CCC(=O)OCC(=O)NNC(=O)c1ccc(Cl)cc1	x	11	x	-1	-1	x	x
S=C(NCc1ccncc1)Nc1ccc(Cl)c(Cl)c1	-9	-5	5	88*	-5	12	92*
Cc1cc(C)cc(NC(=O)Nc2ccc(-n3ccc(C(F)(F)F)n3)cc2)c1	30	37	1	87*	17*	104*	83*
CCOC(=O)c1sc(NC(=O)CCN2CCN(C)CC2)c(C(=O)OCC)c1C	-7	38	-2	69*	-1	19	-6	MPTP swell DR=13*;MPTP counter DR=>80
CC(=O)c1cn(CCOc2ccccc2C)c2ccccc12	x	11	5	96*	1	2	82*
Cc1nnsc1SCCNC(=O)Nc1ccc(Cl)cc1	10	-22	26	88*	28*	2	90*
CC1CCCN(c2nc3ccccc3nc2C(C#N)S(=O)(=O)c2cccs2)C1 (centres undefined)	2	4	13	93*	6	34	67*
O=C(Nc1ccc(N2CCCC2)c(S(=O)(=O)Nc2cccc(C(F)(F)F)c2)c1)c1cccs1	1	15	52*	74*	30*	15	50*
CC(C)C(=O)Nc1ccc(C(=O)NNC(=S)NC(=O)c2cccs2)cc1	3	-2	u	-1	-11	9	x
C/C(=N\Nc1ccc(C)c(Cl)c1)c1ccncc1	4	9	6	2	-2	-6	x
O=C(CCOc1ccccc1)Nc1ccc(Cl)c(S(=O)(=O)N2CCOCC2)c1	x	17	x	0	2	x	x
CCCCn1c(CCNC(=O)c2ccco2)nc2ccccc21	1	16	-3	-2	3	8	x
O=C(C=P(c1ccccc1)(c1ccccc1)c1ccccc1)c1ccccc1-c1ccccc1C(=O)C=P(c1ccccc1)(c1ccccc1)c1ccccc1	x	x	x	94*	1	x	99*
